# Test results taken from PubChem BioAssay AID1347426 (Functional Genomics Laboratory (NCATS/FGL), 2020).
# About 1,400 (4.5%) of roughly 31,000 sequences were called active. This is one part of a sample in which actives are shown more often than they occur.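 The calls were made as follows: active = median seed-adjusted z-score above 1 or below -1; inactive = the rest.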
# Assay: Novel Modifiers of Survival Motor Neuron (SMN) Protein: Gene Identification via Genome-wide siRNA Screen;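 also: luminescence tracks full-length SMN protein made from the SMN2 reporter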
# Settings: HEK293T SMN2-luciferase reporter, siRNA knockdown, 72 h; actives lie on both sides
# Method in brief: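 Steps: spot 1 pmol siRNA, add Lipofectamine RNAiMax in serum-free DMEM, seed HEK293T SMN2–luciferase reporter cells; incubate 72 h at 37 °C; add ONE-Glo; normalize luminescence to control siRNA, log10, MAD. Candidates: |MAD| > 1.0.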
row,Sequence,median seed-adjusted z-score
1,CAAGCCUGAUUUCCACCUATT against DTD1,-1.58 (active)
2,CCGGAAUUUUUGACAAGAATT against PTGS2,-0.21 (inactive)
3,UGAGAAUUGUGGAUCCGGATT against CSTF2,0.586 (inactive)
4,ACGGCUACGUGGUAAAGGATT against RPS6KA1,0.194 (inactive)
5,GAACAACACGACCAACAGATT against PRKD2,0.00493 (inactive)
6,GCCCAUCACCUCUUCAUGATT against RAMP1,-0.031 (inactive)
7,GGUUCCUUAUUAUAGUCCATT against GPR63,-0.0154 (inactive)
8,CAACAACAGGUAUGAGAUATT against ACCN2,-0.597 (inactive)
9,GAUUUUAUCUCAGUACAUUTT against UCK2,-1.51 (active)
10,GCAGAUGUAUAAGAAGGCATT against RRM2,-3.84 (active)
11,AGACCGACCUGGGCAUGAATT against SARM1,0.343 (inactive)
12,GCAAGUACCUGAGAACGGATT against APOB,-0.0862 (inactive)
13,CUAUGGACUUCAUCGCUUUTT against EEF1E1,-1.45 (active)
14,GCACCAGCGAGAGAAGAGATT against PLA2G3,0.543 (inactive)
15,GGAUUCACACGGGAAUUAATT against ZNF649,0.259 (inactive)
16,CCUCCGGAGAGAAAAAUGATT against NXF2,-0.0513 (inactive)
17,AGCCCGUGAUGUACACGUATT against COL8A1,-0.848 (inactive)
18,AGACCGACGUGAAAGAGGATT against HAND2,0.0864 (inactive)
19,CCUUGACCAUGAAAAAGAATT against ZNF704,-0.15 (inactive)
20,UAGGGAAGCUGAAAGUGCATT against OXER1,-0.471 (inactive)
21,CAGUAAGAAGGGUUCAAUATT against BTK,-0.0648 (inactive)
22,GGCUUAACCUGGUGAUAAATT against GLUD1,0.156 (inactive)
23,ACACCCGCGUGUCUGAUUATT against PPAP2C,-1.12 (active)

row,Sequence,median seed-adjusted z-score
1,GAGGCAAUAUGAAACGAGUTT against CKMT2,-0.862 (inactive)
2,CAGCAACCAUGGAAAUCGATT against MYST4,0.138 (inactive)
3,GUACAUAGAUUCUAGGCAATT against FOXJ3,-0.155 (inactive)
4,GCUCGGUGGAAAAACGUGATT against SCN3A,-0.0556 (inactive)
5,ACUUCUACAUCAACGACAATT against ALDH4A1,0.0362 (inactive)
6,GCCUGGGUCAAAUACAGUATT against KLHL20,-0.0828 (inactive)
7,GGAGAUACAUCACCGAGAATT against ELMO3,-0.0898 (inactive)
8,CAACGAUAGCUUAUCCCAATT against LPGAT1,0.625 (inactive)
9,GACACGAUUCUUUACCAAATT against CHEK1,-5.1 (active)
10,CAUCGUCCAUGACAAGUCATT against GTF2IRD1,-0.282 (inactive)
11,ACCUGAGUGUGAACCUCUATT against GDPD5,-0.0618 (inactive)
12,GUCGAGUAUUCAUCCGAGATT against DHX57,-0.138 (inactive)
13,CCAAUGAUGUAUGAUCUAATT against UBE3A,0.0949 (inactive)
14,AGGAGGUUACGGCACAAAATT against STK11,0.348 (inactive)
15,CCUCAUCCCUGUUACAACATT against JAG1,-0.32 (inactive)
16,CAUCACCGCUGGGUCCAAATT against FABP1,-0.302 (inactive)
17,AGAAGGUGACUCAAAGAAUTT against WFDC1,0.152 (inactive)
18,CAGAUGAAAUACUACUUCUTT against ARD1A,-1.05 (active)
19,GGAUGUUGAUGAAGGCAAATT against LDHAL6A,-0.15 (inactive)
20,CCAUCGCUUUCAGCAGACATT against DLX6,0.0275 (inactive)
21,GGCUCCUCCUUGUACUCAATT against FOXO3,-0.712 (inactive)
22,CCAUCGUCAUGGAUCCAGATT against KDR,0.0728 (inactive)
23,CGGCCGCUCUAUAAGCUGATT against LLGL1,-1.13 (active)

row,Sequence,median seed-adjusted z-score
1,CCGUCACCAUCCUCAUCUATT against PORCN,0.214 (inactive)
2,GGGUCAUCAGUAGCAUUGATT against YWHAG,1.98 (active)
3,GGUUUUUCAAGUACGAAAATT against RPS6KB1,1.4 (active)
4,GAAUUAUGGAUGACGAUAATT against CAPSL,-0.168 (inactive)
5,GGUUAUAACGGGACGAUUUTT against KIF5C,0.283 (inactive)
6,GGAGAUCUCUCGUCUCAAUTT against KCNH4,-0.769 (inactive)
7,CAGGUACAGCGCAUCGUUATT against EDC4,0 (inactive)
8,GUAUCACUCUUAGAAUCCATT against GP1BA,0.0803 (inactive)
9,GCAGCUGAGUUCUACAAGATT against RAG1,-1.35 (active)
10,UGACCACACUUCUCAGCUATT against IL9R,-1.33 (active)
11,CGCUAAAGCUGCACACUGATT against TRAF3,0.731 (inactive)
12,CAGUGGAUAUCUUGACCUATT against LDHA,0.401 (inactive)
13,GACUAGUUUUGAUCAGGAATT against ZBTB5,0.314 (inactive)
14,GCCUGUGAAUGUCCGAGAATT against AARSD1,-0.156 (inactive)
15,CACUUAUUCUGGUCCUUCATT against ELOVL3,0 (inactive)
16,AGUUGGGAUUAAUACUUCATT against CCL7,0.23 (inactive)
17,CUGUUUAGCUUCAUGCAAATT against ARID3C,-1.32 (active)
18,CAAAAGACCUGUAAUAAGATT against MAGT1,-0.0855 (inactive)
19,CUGUGAAAAUGGGACGGGATT against NDUFA6,-0.457 (inactive)
20,CUAGAGUAUUUUGAUCUAATT against FAT2,-0.286 (inactive)
21,GGGUUUGCACUGAAACGAATT against CIR,-0.197 (inactive)
22,CGCCCAUUCUUCAAUGUCATT against SIAH1,1.5 (active)
23,CCCUUACUACAACUACAAATT against ZBTB38,0.448 (inactive)
